Laboratory results: ChEMBL document CHEMBL3988442, “University of Dundee, Small-Polar-MMV Screening Library” (2021)
Hit rate of the full screen: of about 48,000 compounds, about 13,000 (27%) showed an effect of 50% or more. The list shows a part of the results.

These molecules were tested on Wolbachia pipientis (assay: Anti-Wolbachia Cell-Based Screen). Details: 5 µM.
Type: functional
Parameters: scale not given: in the data most compounds retested in dose-response had high values

Row | Compound | Percent Effect
1 | CCCS(=O)(=O)N1C[C@@H](Oc2ccccn2)[C@H]2OCCC[C@H]21.O=C(O)C(F)(F)F | 4.768%
2 | Cn1cccc1C(=O)NCc1cn2c(n1)CN(C(=O)c1ccsc1)CC2 | 7.383%
3 | CN(C(=O)CN1CCCC1c1cnn(C)c1)C(C)(C)C#N (centres undefined) | 6.976%
4 | CCCc1noc(C(C)N2CC(n3cccn3)C2)n1 (centres undefined) | 2.136%
5 | Cc1nccc(N2C[C@@H](CN3CCCC3)[C@@H](CO)C2)n1 | 109.4%
6 | CCc1ccc(C(C)NC(=O)c2ccc(CS(C)(=O)=O)o2)cc1 (centres undefined) | -17.56%
7 | CN(CCC(=O)NC1CC1)Cc1ccc(Cl)s1 | -12.79%
8 | CN(CCOCC1CC1)C(=O)Nc1ccc([S+](C)[O-])cc1 (centres undefined) | 90.95%
9 | FC(F)Sc1ccc(NCc2nnc(C3CC3)o2)cc1 | -0.3922%
10 | CCN(CC)C1CCN(C(=O)c2cc(-n3cccn3)ccc2Cl)CC1 | 93.46%
11 | Cc1ccsc1CN(C)Cn1nccc1-c1cccnc1 | 34.48%
12 | COCc1nc(C(=O)NS(=O)(=O)c2ccc(C)c(C)c2)cs1 | -2.372%
13 | CCc1cc(CNC(=O)N(C2CC2)C(C)c2ccco2)[nH]n1 (centres undefined) | -14.67%
14 | O=c1cc(Cn2ccnc2)nc2n1CCCN(Cc1ccsc1)C2 | 9.464%
15 | O=c1cc(Cn2cncn2)nc2n1CCCN(Cc1ccco1)C2 | -4.032%
16 | CSCc1ccc(N(C)CC2CCCN(C(C)C)C2)nc1 (centres undefined) | -13.33%
17 | Cc1cc(NC(=O)C(C)Nc2cccc(COCc3ccco3)c2)on1 (centres undefined) | 82.63%
18 | COCCOC[C@]1(CNCc2ccc(F)cc2)C[C@@H](O)[C@@H](O)C1.Cl | 9.118%
19 | Cc1cc(C(=O)N(C)C2CCS(=O)(=O)C2)c2ccc(F)cc2n1 (centres undefined) | -24.13%
20 | COc1ccc(CN(C)[C@@H]2CN(C(=O)c3ccccc3)C[C@H]2O)cc1 | 114.6%
21 | N#CCCCS(=O)(=O)NC1(c2ccc(F)cc2)CC1 | 94.21%
22 | NC(=O)CN1CCN(S(=O)(=O)N2CCCC2c2ccco2)CC1 (centres undefined) | -1.711%

Row | Compound | Percent Effect
23 | CCN1CCC(CC(=O)N2CCCCC2CCn2cccn2)CC1 (centres undefined) | 1.727%
24 | CCn1ccc(C(=O)N(C)Cc2cnn(-c3cccc(OC)c3)c2)n1 | -12.09%
25 | Cn1cc(CN2CCn3cnc(COCC4CC4)c3C2)cn1.O=C(O)C(F)(F)F | 8.69%
26 | Cc1nnc(CN2CCCC2c2ccc3c(c2)OCCCO3)n1C (centres undefined) | -16.28%
27 | CC(C)C(C)N(C)C(=O)COc1ccccc1C#N (centres undefined) | 106.3%
28 | COc1ccc(NC(=O)Cn2nc(C)c(C)cc2=O)cc1Cl | -5.001%
29 | Cc1cc(C(=O)NCC(F)(F)F)c2c(C3CCCN3)noc2n1 (centres undefined) | 103.2%
30 | CC(C)[C@H]1CN(C2Cc3ccccc3C2)C[C@@H]1NS(=O)(=O)N(C)C | -3.523%
31 | CC(NC(=O)N(C)Cc1ccsc1)c1ccc2c(c1)OCO2 (centres undefined) | -7.719%
32 | CO[C@H]1CN(S(=O)(=O)c2ccccc2F)C[C@@]12CCCO2 | 166.4%
33 | O=C(NCc1cnn2cccnc12)C1CC(=O)N(Cc2cccnc2)C1 (centres undefined) | -5.518%
34 | NC(=O)CC1CCN(S(=O)(=O)N2CCCC2c2ccco2)CC1 (centres undefined) | -25.34%
35 | CC(C)N1CCCC(C(=O)N(C)CCCc2cnn(C)c2)C1 (centres undefined) | -3.497%
36 | O=C(c1cc(COc2ccc3c(c2)OCO3)[nH]n1)N1CCSCC1 | 4.191%
37 | CS(=O)(=O)CCCC(=O)Nc1cc(Cl)c(Cl)cn1 | 1.598%
38 | Cc1ccc(CN2CC3(CCN(S(=O)(=O)c4ccccc4)C3)C2)o1 | -20.52%
39 | CC(C)(C)C(=O)NCCC(=O)NC(C)(C)c1ccc2c(c1)OCCO2 | 1.419%
40 | CNC(=O)c1cccc(CCNC2CCSc3ccccc32)c1 (centres undefined) | -5.556%
41 | COc1cc(CO)ccc1OCc1nc(C2CC2)no1 | 5.46%
42 | COCc1noc(-c2ccc(N(C)Cc3ccc(C)o3)nc2)n1 | -8.335%
43 | CNC(=O)CCc1cc(C2CCCN2C(=O)CO)nc(C)n1 (centres undefined) | 135.9%
44 | COCc1ccccc1C(=O)N1CCC(CNC(=O)OC(C)(C)C)C1 (centres undefined) | -8.221%

Row | Compound | Percent Effect
45 | Cc1ncsc1CN1CCN(C)C2(CCC(=O)N(CCO)CC2)C1 (centres undefined) | -3.684%
46 | CN1CC(Oc2ccccc2)=NC(SCC(=O)c2ccccc2)=N1 | 31.32%
47 | CCc1ccccc1OC1CN(C(=O)c2sccc2N)C1 | 9.804%
48 | CC1c2ncc(Cn3cncn3)n2CCN1C(=O)c1cscn1 (centres undefined) | 89.1%
49 | COc1cccc2c1OCC(C(=O)NCc1c(C)noc1C)C2 (centres undefined) | -13.16%
50 | COc1cc2c(nn1)CCN(CC(O)COc1ccc(C#N)cc1)C2 (centres undefined) | -7.756%
51 | O=C(NC1CCCN(c2ncccn2)C1)c1cn2ccccc2n1 (centres undefined) | -4.664%
52 | Cc1cc(NC(=O)NCC(CC(C)C)N2CCOCC2)n(C)n1 (centres undefined) | 103.9%
53 | CNC(=O)c1ccc(CNCc2ccc(SC)c(OC)c2)cc1 | -3.705%
54 | CCC1(C(=O)O)CCCN(CCOCc2ccccc2)C1 (centres undefined) | 2.602%
55 | CN1CCCC(NC(=O)c2ccc(C(=O)c3cc[nH]c3)cc2)C1 (centres undefined) | 107.5%
56 | CC(C)COC(=O)N1CC(=O)N(CCCc2ccccc2)CC(O)C1 (centres undefined) | 111%
57 | CC(=O)N1CCC(C(=O)N2CCC(=Cc3cccc(F)c3)CC2)CC1 | 0.4533%
58 | COc1ncccc1C(=O)N1CCCC1c1nc(-c2ccccc2)no1 (centres undefined) | -0.6104%
59 | Cc1ccc2c(n1)N(Cc1cccnc1)CCN(C(=O)C1CC=CC1)C2 | 112.8%
60 | Cn1ccc(C(=O)NC2CCC23CCN(Cc2nccs2)CC3)c1 (centres undefined) | 125.2%
61 | Cc1ccc(C(=O)Nc2cc(C(N)=O)ccc2CN(C)C)cc1Cl | -14.19%
62 | Cc1cnc(C(=O)N2CCC3(CC2)CC(c2ccncc2)C(=O)N3)cn1 (centres undefined) | -2.987%
63 | CC(C)Nc1ncnc2c1CCN(Cc1ccoc1)CC2 | 96.99%
64 | COc1ccnc(NC2CCN(CC(=O)N3CCCC3)CC2)n1 | -3.698%
